# Measurements taken from PubChem BioAssay (NCATS).
# Results filed as inconclusive are left out. Entries that show only a call come without a potency. Active and inactive are the calls of the source. The call rests on the fitted dose curve; in most records, active means well fitted inhibition curve with a large enough effect; inconclusive means small, poorly fitted or top-dose-only effect; inactive means flat fitted curve, though single readings scatter.
# Biological target: Voltage-gated inwardly rectifying potassium channel KCNH2 (Homo sapiens) (UniProt Q12809)
# Sequence (Q12809 whole entry, looked up): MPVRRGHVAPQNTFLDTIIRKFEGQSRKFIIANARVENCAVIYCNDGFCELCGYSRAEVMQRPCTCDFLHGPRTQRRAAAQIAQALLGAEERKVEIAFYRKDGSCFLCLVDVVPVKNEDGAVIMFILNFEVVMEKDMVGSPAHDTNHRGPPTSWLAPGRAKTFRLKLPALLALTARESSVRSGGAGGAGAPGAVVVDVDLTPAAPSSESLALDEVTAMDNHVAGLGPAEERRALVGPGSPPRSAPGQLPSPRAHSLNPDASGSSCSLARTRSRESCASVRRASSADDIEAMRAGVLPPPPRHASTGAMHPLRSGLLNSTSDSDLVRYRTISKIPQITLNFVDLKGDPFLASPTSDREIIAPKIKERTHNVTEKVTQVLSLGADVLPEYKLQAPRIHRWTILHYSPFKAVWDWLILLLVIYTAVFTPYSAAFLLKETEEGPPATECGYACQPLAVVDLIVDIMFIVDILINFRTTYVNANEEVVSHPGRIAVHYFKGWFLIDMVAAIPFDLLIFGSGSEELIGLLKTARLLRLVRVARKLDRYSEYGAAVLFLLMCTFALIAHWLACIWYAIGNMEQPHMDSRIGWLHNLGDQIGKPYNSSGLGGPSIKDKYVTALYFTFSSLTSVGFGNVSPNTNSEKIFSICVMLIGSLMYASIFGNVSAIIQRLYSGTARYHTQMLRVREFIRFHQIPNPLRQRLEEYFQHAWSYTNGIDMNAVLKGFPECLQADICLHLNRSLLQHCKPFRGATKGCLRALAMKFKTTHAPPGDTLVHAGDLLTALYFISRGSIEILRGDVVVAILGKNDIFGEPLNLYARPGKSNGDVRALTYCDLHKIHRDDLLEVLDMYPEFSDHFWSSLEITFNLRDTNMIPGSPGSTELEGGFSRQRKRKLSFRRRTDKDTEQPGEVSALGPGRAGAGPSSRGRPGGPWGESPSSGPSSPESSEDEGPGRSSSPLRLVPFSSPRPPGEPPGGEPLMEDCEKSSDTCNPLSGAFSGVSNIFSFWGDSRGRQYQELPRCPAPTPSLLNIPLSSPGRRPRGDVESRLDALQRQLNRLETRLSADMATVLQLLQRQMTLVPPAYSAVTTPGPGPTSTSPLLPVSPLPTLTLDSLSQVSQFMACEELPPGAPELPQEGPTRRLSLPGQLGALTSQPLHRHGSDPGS
# Assay: qHTS Assay for Small Molecule Inhibitors of the Human hERG Channel Activity (AID 588834);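 further: lower thallium flux fluorescence means stronger hERG block; nearly all actives have a fitted effect of over 50% in size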
# Settings: U2OS BacMam hERG, FluxOR thallium flux fluorescence; series mostly up to 46.1 µM
# Procedure, shortened: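 U2OS cells BacMam-transduced with hERG, 2000 cells/well, compound ~10 min at 37 °C before stimulation buffer. FluxOR thallium flux fluorescence read kinetically on FDSS; decrease indicates block; AC50 from Hill fits.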
# Potency means the concentration at half of the fitted maximal effect.
row,SMILES,Potency
1,CC(O)Cn1cnc2c1c(=O)n(C)c(=O)n2C (configuration not stated),inactive
2,C=C1c2cccc(O)c2C(O)=C2C(=O)[C@]3(O)C(O)=C(C(N)=O)C(=O)[C@@H](N(C)C)[C@@H]3[C@@H](O)[C@H]12,inactive
3,Nc1nc(Cl)nc2c1ncn2[C@@H]1O[C@H](CO)[C@@H](O)[C@@H]1F,inactive
4,COc1cc(C)nc(-n2nc(C)cc2OC)n1,inactive
5,OC(C#CCN1CCCC1)(c1ccccc1)c1ccccc1,22.4 µM (active)
6,C#C[C@]1(OC(C)=O)CC[C@H]2[C@@H]3CCC4=C/C(=N/O)CC[C@@H]4[C@H]3CC[C@@]21CC,inactive
7,CC[C@H](c1ccc(O)cc1)[C@@H](CC)c1ccc(O)cc1,inactive
8,CCCCC(CC)CN1CN(CC(CC)CCCC)CC(C)(N)C1 (configuration not stated),4.47 µM (active)
9,CC(=O)Nc1ncc([N+](=O)[O-])s1,inactive
10,CCCCN=C(N)N=C(N)N,inactive
11,CCCCc1cc2ccccc2c(OCCN(C)C)n1,7.94 µM (active)
12,NC(=O)n1c(O)c(C(=O)c2cccs2)c2cc(Cl)ccc21,inactive
13,COc1ccc2c(c1)c1c3n2CCN(C)C3=NCC1,3.98 µM (active)
14,O=C1OC(CN2CCOCC2)CN1/N=C/c1ccc([N+](=O)[O-])o1 (configuration not stated),inactive
15,CN1CCC(OC(c2ccccc2)c2ccccc2)CC1,4.47 µM (active)
16,CC(C)=CCOc1ccc(/C=C/C(=O)c2ccc(OCC=C(C)C)cc2OCC(=O)O)cc1,inactive
17,NC(N)=NN=C(/C=C/c1ccc([N+](=O)[O-])o1)/C=C/c1ccc([N+](=O)[O-])o1,0.0891 µM (active)
